Among all 360,000 compounds or so, about 10,000 (2.8%) were called active. Another 4% or so got no clear call; they are omitted. The sample as a whole holds a higher share of actives than the screen did. A number with no mark means an inactive call. Calls come from the whole dose curve; as a rule, active = well fitted inhibition curve with a large enough effect; inconclusive = small, poorly fitted or top-dose-only effect; inactive = flat fitted curve, though single readings scatter.
What follows are molecules tested against Serine/threonine-protein kinase PLK1 (Homo sapiens) (UniProt P53350) (assay: qHTS for Inhibitors of PLK1-PDB (polo-like kinase 1 - polo-box domain): Primary Screen). Conditions: Plk1 PBD binding of FITC phosphopeptide, fluorescence polarization.
Sequence of Serine/threonine-protein kinase PLK1 (Homo sapiens) (P53350 whole entry, looked up, the tested form may be a part): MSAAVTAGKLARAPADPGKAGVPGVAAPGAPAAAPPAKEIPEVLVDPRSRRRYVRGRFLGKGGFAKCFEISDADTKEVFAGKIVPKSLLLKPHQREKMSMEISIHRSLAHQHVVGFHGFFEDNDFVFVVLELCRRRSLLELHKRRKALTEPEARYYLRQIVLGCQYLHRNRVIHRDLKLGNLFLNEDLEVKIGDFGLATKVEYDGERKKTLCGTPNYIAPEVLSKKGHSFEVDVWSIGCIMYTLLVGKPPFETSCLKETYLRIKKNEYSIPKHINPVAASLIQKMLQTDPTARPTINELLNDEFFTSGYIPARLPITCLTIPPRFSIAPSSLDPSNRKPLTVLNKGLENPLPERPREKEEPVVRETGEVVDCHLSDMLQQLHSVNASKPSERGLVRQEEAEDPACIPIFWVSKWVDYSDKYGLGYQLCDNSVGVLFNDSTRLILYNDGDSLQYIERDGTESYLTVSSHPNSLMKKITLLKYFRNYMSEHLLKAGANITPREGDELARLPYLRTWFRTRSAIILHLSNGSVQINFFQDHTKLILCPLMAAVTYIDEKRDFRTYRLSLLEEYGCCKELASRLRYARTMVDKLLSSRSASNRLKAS
Source text: The polo-like kinase 1 (Plk1) is a member of a conserved subfamily of serine / threonine protein kinases that plays a pivotal roles in cell proliferation. It has a C-terminal non-catalytic region called the polo-box domain (PBD) that plays a crucial role in the subcellular localization of the Plk1. […] Furthermore, depletion of the overexpressed Plk1 by RNAi efficiently induces apoptotic cell death in cancer and reduces tumor growth in mouse xenograft models. Thus, targeting Plk1 is an appealing strategy for anti-cancer therapy. Therefore, this project aimed to screen the Molecular Libraries Small Molecule Repository (MLSMR) using a novel approach to find inhibitors that target the Plk1 PBD instead of the conventional N-terminal catalytic domain. This project employed a fluorescence polarization (FP) assay using a FITC-conjugated phospho-9-mer (p-9-mer) peptide and purified human Plk1 PBD protein. The identified small molecule inhibitors of Plk1 PBD can then further be developed into useful tools for biomedical and clinical research that complements or replaces current relevant disease therapy. NIH Chemical Genomics Center [NCGC] NIH Molecular Libraries Probe Centers Network [MLPCN] MLPCN Grant: MH100728 Assay Submitter (PI): Kyung Lee, NCI
Four microliter of 25 nM FITC-p-9-mer + 60 nM Plk1 PBD in buffer solution (final concentrations 25 nM and 60 nM respectively) or 4 uL of 25 nM FITC-p-9-mer (final concentration 25 nM) in buffer will be dispensed into a 1,536 Greiner medium-binding black solid plate. Small molecules at final concentrations of 18 nM to 57 uM and positive control phospho-9-mer (sequence: Ac-PPLHSpTAI-NH2) at final concentrations 26 nM to 57 uM and phospho-13-mer (sequence: Ac-[…]pTAI-NH2) at final concentrations of 1 nM to 2.3 uM will be pin-transferred (23 nL) to the plate via a Kalypsys pin-tool robotics equipped with a 1,536-pin array. The reaction plate will be centrifuged for 1 min at 1000 rpm and incubated at room temperature for 10 min. The FITC fluorescence signals will be read using the PerkinElmer ViewLux plate reader at 480 / 20 nm excitation and 540 / 20 nm S and P polarization emission wavelengths. Reagent bottles will be kept submerged into 4 °C recirculating chiller bath and all liquid lines will be covered with aluminum foil to minimize degradation. Library plates will be screened starting from the lowest to the highest concentrations to minimize compound carryover. Vehicle only plates, with DMSO being pin-transferred instead of compound solutions, will be included regularly throughout the screen to record any systematic shifts in assay signal.
% is set by controls: 0 for no effect and ±100 for the full control effect; potency is the fitted concentration of half-maximal effect.
Note: nearly all actives have a fitted effect of over 65% in size.
Throughout, for max response, negative = inhibition: series mostly up to about 57 µM.

Structure (SMILES)	max response, negative = inhibition	Potency
Cc1cc2nc(-c3ccc(Cl)cc3)c(Cc3cccc(F)c3)n2c(C)c1Br	-18.5%	–
COc1cccc(C(O)c2nc(-c3ccc(C)c(C)c3)cs2)c1 (stereo not given)	-8.07%	–
Cc1nn(-c2ccccc2)c2c1C(c1ccc(F)cc1)C(C#N)=C(N)O2 (stereo not given)	–	23.8 µM (active)
COC(=O)c1ccccc1N=NNc1ccc([N+](=O)[O-])cc1	0.193%	–
C[C@H](CO)N1C[C@H](C)[C@@H](CN(C)C(=O)c2cccc(F)c2)Oc2cc(-c3cncnc3)ccc2S1(=O)=O	-2.44%	–
CCCCN1C(=O)CCC(C(=O)O)C1c1ccc(OC)cc1 (stereo not given)	–	26.7 µM (active)
c1ccc(C(=NNc2nc3ccccc3s2)c2ccccn2)cc1	-7.03%	–
CC(=O)Oc1ccc(Cn2c(C)c(C(=O)NCc3ccc(C#N)cc3)sc2=O)cc1	-2.92%	–
CCn1c(SCC(=O)Nc2ccc(S(=O)(=O)Nc3onc(C)c3C)cc2)nnc1-c1ccccc1	3.27%	–
Cc1nnc(SCC(=O)Nc2cccc(N)c2)n1-c1ccccc1	–	26.7 µM (active)
Cc1ccc([C@@H]2CC(=O)[C@@H]3CN(S(=O)(=O)c4ccc(C)cc4)[C@H](c4ccccc4F)C[C@@H]3N2S(=O)(=O)c2ccc(Cl)cc2)cc1	3.58%	–
OC[C@@H]1CN(Cc2cccs2)C[C@H](n2cnc3c(NC4CCCC4)ncnc32)O1	-8.04%	–
CCc1nc2c(OCc3ccccc3)cccn2c1N(C)C(=O)c1ccco1	3.35%	–
Cc1ccc(NC(=O)Nc2ccccc2)c(Br)c1	-8.61%	–
Cc1c(CCC(=O)N[C@@H](CC(C)C)C(=O)O)c(=O)oc2c(C)c3oc4c(c3cc12)CCCC4	–	29.9 µM (active)
O=C(Nc1ccc(S(=O)(=O)N2CCCCC2)cc1)C1CC(=O)N(c2ccc(F)cc2)C1 (stereo not given)	-7.84%	–
CCOC(=O)CNc1nc(Cl)nc(Nc2ccc(OC)cc2OC)n1	0.534%	–
C#Cc1cc(N2CCN(C(=O)c3ccoc3)CC2)n2nc(-c3cccc(Cl)c3)cc2n1	-12%	–
CC(=O)NC(c1cccc(F)c1)c1nc(-c2cccc(F)c2)cs1 (stereo not given)	-0.575%	–
CCCCCCN1C[C@H](O)[C@@H](n2cc(C3CC3)nn2)C[C@@H]1c1ccc(Cl)cc1	-0.475%	–
CC(C(=O)NC1CCCC1)N(c1ccc(Oc2ccccc2)cc1)S(C)(=O)=O (stereo not given)	-1.83%	–
COc1cccc(OC)c1C(=O)NC(=S)Nc1ccc(N2CCOCC2)c(Cl)c1	-8.56%	–
CCCC1(C(=O)OCC)NC(c2ccc(N(C)C)cc2)C2C(=O)N(c3ccc4c(c3)OCCO4)C(=O)C21 (stereo not given)	0.149%	–

Structure (SMILES)	max response, negative = inhibition	Potency
O=C(OCc1ccccc1)N1CCC2CC1c1ccc(-c3ccc4c(c3)OCO4)cc12 (stereo not given)	2.15%	–
COc1cc(NC(=S)N2CCCC(C)C2)c(OC)cc1Cl (stereo not given)	–	18.9 µM (active)
CCCc1c(-c2ccccc2F)ncn1Cc1ccccc1OC	-1.08%	–
COc1ccc(S(=O)(=O)Nc2ccc3cn[nH]c3c2)cc1[N+](=O)[O-]	-11.6%	–
Cc1ccccc1OC(=O)Cn1c(C(F)(F)F)nc2ccccc21	–	15 µM (active)
Cc1ccc(-n2c(C)cc(C(=O)CSc3nnc4ccccn34)c2C)cc1	-3.52%	–
O=C(Oc1ccc([N+](=O)[O-])cc1)c1ccc2ccccc2n1	-21.6%	–
CCCc1nc2c3ccccc3ccn2c1Cc1ccccc1C(F)(F)F	-6.42%	–
CCOC(=O)C1CCCN(C(=O)c2ccc(N(C)C)cc2)CC1 (stereo not given)	-4.5%	–
O=C(CSCc1ccc([N+](=O)[O-])cc1)NCCSCc1ccccc1	-1.81%	–
Fc1ccc(OCc2nn3c(Cn4nnc5ccccc54)nnc3s2)cc1	–	11.9 µM (active)
COc1cc(CNC2CCCC2)c(Br)cc1OCc1ccccc1	-0.667%	–
Cc1nc(-c2ccccc2)sc1C(=O)/C=C/N(C)C	–	29.9 µM (active)
Cc1ccc(Sc2ccc(NC(=O)c3ccc(F)cc3)cc2C#N)cc1	-2.21%	–
CC(C)CCOc1ccc(C(=O)Nc2cc(S(=O)(=O)N3CCOCC3)ccc2N2CCOCC2)cc1	-15.2%	–
O=C(Nc1ccc(Cl)cc1)C1Cc2c(-c3ccc4c(c3)OCO4)ccnc2O1 (stereo not given)	-2.05%	–
CCOC(=O)c1cnc(SCC(=O)NCc2ccco2)nc1N	-1.79%	–
COC(=O)c1ccc(/C=N/N2C(C)CCCC2C)cc1 (stereo not given)	-11.6%	–
CCOC(=O)N1CCN(C(c2cccnc2)c2ccc3cccnc3c2O)CC1 (stereo not given)	–	5.97 µM (active)
CCOC(=O)[C@]12CCCC=C1N(CCC1=CCCCC1)C(=O)[C@H](CC(=O)N1CCN(C(=O)c3ccco3)CC1)C2	-19.8%	–
O=C(C[C@H]1C[C@@H]2c3cc(NC(=O)C4CCC4)ccc3O[C@@H]2[C@H](CO)O1)NC1CCCCC1	-5.12%	–
CC(=O)Nc1ccc2c3c(ccc([N+](=O)[O-])c13)CC2	-1.77%	–

Source: PubChem BioAssay AID720504 (National Center for Advancing Translational Sciences (NCATS), 2013)
